Rows were chosen to be rich in hits. Some 0.51% of all compounds tested hit in one or more screens of this group.
Epigenetic derep – epigenetic control regulation, reporter derepression; Potency, µM (top dose mostly 53.9 µM), for the others: at the top dose GFP activation, actives largely listed as activators; 0.2% of 280,000 active; AID 1865; murine LDR cells, GFP reporter derepression, 30 h; also: % of control where 0% means no effect; nearly all actives have a fitted effect of over 60% in size
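In this reporter-derepression format, murine cells bearing a silenced integrated CMV-GFP locus incubate with test compound (30 h, 37 C), then are washed and imaged; fluorescent objects of 20–120 um count as induced cells.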
Vif-APOBEC3F blk – inhibitors of Vif-A3F interaction; HeLa A3F-eYFP + Vif (tagged APOBEC3F with the HIV-1 protein that degrades it), YFP fluorescence increase; Potency, µM (doses to about 46.1 µM), for inactives: at the top dose activity, negative = active; 0.2% of 390,000 active; AID 602313; also: % of control where 0% means no effect; nearly all actives have a fitted effect of over 65% in size
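Fluorescence increase (Ex 488/Em 500-530) after overnight compound treatment at 37 deg C flags inhibition of Vif-driven A3F-eYFP loss in stable HeLa A3F-eYFP/Vif cells seeded overnight beforehand.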
PINK1 modulator – changes PINK1 expression; PINK1 immunofluorescence, high-content cytometry, 24 h; 0.2% of 410,000 active; Potency, µM (series often up to 76.6 µM), without a hit: top-dose activation (PINK1 increase), hits mostly activators; active = well fitted activation curve with a large enough effect; inconclusive = small, poorly fitted or top-dose-only effect; cell line not stated here; also: % of control where 0% means no effect; nearly all actives have a fitted effect of over 65% in size
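PINK1 protein level read as immunofluorescence by microplate cytometer in a fixed, stained stable cell line after 24 h exposure to five compound concentrations, with CCCP as control.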
Vif-A3G inh – inhibitors of Vif-APOBEC3G interaction; HeLa A3G-eYFP + Vif (tagged APOBEC3G with the HIV-1 protein that degrades it), YFP fluorescence, overnight; Potency, µM (doses to about 46.1 µM), inactives show top-dose activity, negative = active, most hits filed as inhibitors; 0.076% of 410,000 active; AID 602310; also: % is scaled to controls: 0 for no effect and ±100 for the full control effect; nearly all actives have a fitted effect of over 60% in size
Target sequence (Q9HC16 whole entry, looked up): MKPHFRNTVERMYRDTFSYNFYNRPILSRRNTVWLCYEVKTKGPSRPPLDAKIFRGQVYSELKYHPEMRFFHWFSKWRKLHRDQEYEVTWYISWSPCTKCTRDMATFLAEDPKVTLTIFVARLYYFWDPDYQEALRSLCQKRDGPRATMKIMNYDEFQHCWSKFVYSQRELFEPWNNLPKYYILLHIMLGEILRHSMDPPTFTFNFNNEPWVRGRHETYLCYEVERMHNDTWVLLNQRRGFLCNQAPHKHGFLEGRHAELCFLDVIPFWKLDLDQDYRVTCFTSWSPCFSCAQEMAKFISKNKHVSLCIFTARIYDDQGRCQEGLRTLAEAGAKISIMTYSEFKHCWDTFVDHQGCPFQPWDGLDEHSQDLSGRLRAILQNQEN
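Read-out is eYFP fluorescence (Ex 488/Em 500-530) from Vif-expressing HeLa A3G-eYFP cells; more signal means A3G escaped Vif-mediated degradation. Cells plated overnight, compound pinned in, incubated overnight at 37 deg C.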
* = called active by the depositor; ? = inconclusive; / = not tested or not shown; [ ] = dose if it differs, or a comment. Unless noted, calls follow the shape of the dose curve; as a rule, active = well fitted curve in the direction sought with a large enough effect; inconclusive = small, poorly fitted or top-dose-only effect, or another doubt; inactive = no such curve, though single readings can be large; an effect the other way counts as inactive or inconclusive. Potency is read from the fitted curve at half-maximal effect.

SMILES	Epigenetic derep	Vif-APOBEC3F blk	PINK1 modulator	Vif-A3G inh
CCCCCCSc1cccc(-c2nc3cc(C)ccn3c2NCc2ccccc2)c1	/	?	?	-2%
N#Cc1c(C(F)(F)F)cc(-c2cccs2)nc1SCC(=O)Nc1ccc(Cl)cc1	10µM*	?	2%	10µM*
CCN(CC)CCN(C(=O)/C=C/c1cccs1)c1nc2ccc(F)cc2s1	/	-16%	11%	0%
Cc1ccc(SC(=O)c2c([N+](=O)[O-])c(C)nn2C)cc1	22µM*	-13%	4%	-14%
O=C(Nc1ccc2ccccc2c1)c1ccccc1Cl	/	-1%	2%	-12%
Clc1ccccc1-c1nc(NCc2cccnc2)c2ccccc2n1	/	/	1%	/
CC(NC(=O)/C(C#N)=C/c1ccco1)c1ccccc1 (stereo not drawn)	-1%	-6%	-1%	0%
CC(=O)NS(=O)(=O)c1ccc2c(c1)C(=O)c1cc(S(=O)(=O)NC(C)=O)ccc1-2	/	?	-1%	4%
CCN(CC)C(=O)C1=C(C)N(Cc2ccc(C(C)(C)C)cc2)C(=O)C(CC(=O)NC2CCCC2)C1 (stereo not drawn)	/	-10%	1%	-9%
CCN1/C(=C/C(C)=O)Sc2ccc(OC)cc21	-1%	-1%	1%	-2%
CCOC(=O)N1CCN(c2cc(NCCC(=O)O)c3c4c(onc24)-c2ccccc2C3=O)CC1	0%	7.1µM*	3%	?
CS(=O)(=O)N1N=C(c2ccccc2)CC1c1ccc2c(c1)OCO2 (stereo not drawn)	-3%	?	22%	10µM*
COCC(C)N=C1NN=C(c2cc(C)n(Cc3ccccc3Cl)c2C)CS1 (stereo not drawn)	-2%	4%	35µM*	-1%
CCN(CC)c1ccc2cc(-c3nc(-c4cccs4)no3)c(=O)oc2c1	7.1µM*	-924%	24%	?
COc1ccc(C)cc1Nc1n[n+](-c2ccccc2)c(-c2cc([N+](=O)[O-])cc(OC)c2O)s1	/	22µM*	8%	-9%
COc1cccc(C(=O)NCCNC(=O)c2cnccn2)c1	/	-13%	1%	1%
COc1ccc(-c2nc3cnc(Nc4ccccc4)nc3n(CCC#N)c2=O)cc1	/	/	11µM*	/
OCCCn1c(-c2ccccc2)csc1=Nc1ccccc1	1%	2%	1%	-4%
COc1ccc([N+](=O)[O-])cc1NC(=O)CSCc1ccc(Br)cc1	-3%	5%	4%	-1%
CNC(=O)c1c(NC(=O)c2nc(SCc3ccc(C)cc3)ncc2Cl)sc2c1CCCC2	22µM*	-7%	1%	-2%
CC(C)(C)NC(=O)CN(Cc1ccc2c(c1)OCO2)C(=O)CCC(=O)Nc1nccs1	2%	-3%	0%	-2%
CN(C)c1ccc(/C=C/c2ccnc3ccc(-c4ccccc4)cc23)cc1	/	/	27%	7.1µM*
COc1ccc2c3c([nH]c2c1)[C@@H]1C[C@@H]2[C@@H](C[C@H](O)[C@H](OC)[C@H]2C(=O)O)CN1CC3	0%[16.9 µM]	/	/	/
O=C1CSC(=S)N1Cc1cccnc1	2%	11µM*	9%	?
CC(NC(=O)CSc1nc2c(c(C(F)(F)F)n1)CCc1ccccc1-2)c1ccccc1 (stereo not drawn)	2%	6%	-1%	2%
SMILES	Epigenetic derep	Vif-APOBEC3F blk	PINK1 modulator	Vif-A3G inh
CCCCCCCCCC[n+]1ccc(/C=C/c2c[nH]c3ccccc23)cc1	/	/	/	7%
COc1ccc(-c2nc3cnc(Nc4cccc(OC)c4)nc3n(CCC#N)c2=O)cc1	/	/	45µM*	/
COc1ccc(/C=C2\SC(=N)N(c3nccs3)C2=O)cc1OC	?	?	12%	?
Fc1ccccc1NC(=S)N(CCN1CCCCC1)Cc1ccco1	2%	1%	0%	1%
COc1ccc(C2=CC(c3ccc(N(C)C)cc3)n3nnnc3N2)cc1 (stereo not drawn)	2%	11µM*	-1%	?
CCOc1ccccc1C1CC(c2cccs2)=NN1S(C)(=O)=O (stereo not drawn)	12%	32µM*	10%	-27%
COc1ccccc1NC(=O)c1sc2nc(C)c(C(=O)Nc3ccc(C)cc3C)c(-c3ccco3)c2c1N	8.9µM*	?	4%	-12%
COc1cccc(-c2nc(=S)c3c(n2Cc2ccco2)CCCC3)c1	-1%	-6%	6.3µM*	-2%
COc1ccc(-n2c(C)cc(C3=NNC(=NC4CC4)SC3)c2C)cc1	3%	-12%	32µM*	-23%
Oc1ccccc1-c1nc(NCc2ccccc2)c2ccccc2n1	/	22µM*	2%	-7%
CCCCN1/C(=C/c2ccc3ccccc3[n+]2CC)Sc2ccccc21	3.2µM*	?	11µM*	?
Cc1cc2nc(SCCOC(=O)Nc3cccc(Cl)c3)nc(C)c2cc1C	0%	25µM*	1%	-3%
COc1ccccc1Nc1nc(Cl)c(C=O)s1	4%	?	1%	?
COc1ccc(COC(=O)N/N=C2/C[C@@H](O)[C@@H](O)[C@@H]3[C@@H]4C(=O)N([C@@H](C)c5ccccc5)C(=O)[C@H]4CC[C@H]23)cc1	0%[10.1 µM]	/	/	/
Cc1nc(NC(=O)c2ccccc2)sc1Cc1ccc2c(c1)OCO2	5%	-6%	2%	?
Cc1cc(Br)ccc1SCC(=O)OC/C(O)=C(\C#N)c1nc2ccccc2[nH]1	15%	25µM*	13%	-6%
O=C(c1ccccc1)N1CC(COc2ccccc2)OC(c2ccco2)O1 (stereo not drawn)	-1%	-12%	-1%	-9%
O=C1NC(=Nc2ccc(O)cc2)S/C1=C/c1ccco1	3%	-1%	-1%	11µM*
CC(C)(C)NC(=S)NNC(=O)c1cccc(Br)c1	18µM*	-4%	2%	2%
CS(=O)(=O)N1CCN(c2ccc(NC(=O)c3ccc(-c4ccc(Cl)cc4)o3)cc2)CC1	0%	-3%	14µM*	-4%
Cc1cc(=O)oc2cc(OCC(=O)N3c4ccccc4CC3C)ccc12 (stereo not drawn)	3%	0%	5%	4µM*
COc1cc(N(C)C)c(OC)cc1/C=C/c1ccnc2ccccc12	/	/	8%	7.1µM*
COCCn1c(C)cc(C2=NNC(=Nc3ccc(Cl)cc3Cl)SC2)c1C	-1%	-6%	18%[38.3 µM]	5%
O=C(OCC1CCNCC1)c1ccc2c(c1)OCO2	/	-4%	12%	4%
CCN(CC)c1ccc(CNc2nc3ccccc3n2C(C)C)cc1	-1%	-10%	22µM*	3%
Cc1ccc(C(=O)N2CCC3(CC2)Oc2ccc(Cl)cc2C(=O)C32CC(c3ccc(Cl)cc3)=NO2)s1 (stereo not drawn)	5%	-2%	-1%	2%
Cc1ccc(CNc2nc3ccc(C)cc3n3cnnc23)cc1	2%	-17%	5%	-3%
Cc1ccccc1NC(=O)c1sc2nc3c(cc2c1N)CN(Cc1ccccc1)CC3	4%	/	8%	/
CCn1c(C)cc(/C=C2\NC(=O)N(CC(=O)Nc3ccc(F)cc3)C2=O)c1C	25µM*	5%	1%	0%
